# PubChem BioAssay (EPA / NIEHS)
# Records with an inconclusive call do not appear. More than one record can exist for a structure, and the calls need not agree. Calls of active or inactive are those of the source. Rule for the calls: active = hit-call score of the fitted dose curve at least 0.9, where 1 is the maximum; inconclusive = response in the unintended direction; inactive = score below 0.9.
# Columns and labels:
# [1] = TOX21_p53_BLA_p2_viability: Viability Assessment in the Tox21 HCT-116 p53 Agonism Beta-lactamase Assay, Phase 2 (AID 2283591);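 note: actives lower the ATP signal meaning cytotoxicity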
# Summary of the method: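 Cytotoxicity readout: CellTiter-Glo ATP luminescence, 30 min at room temperature, after the beta-lactamase read. Cells were HCT116 exposed 16 h at 37C to compounds pin-transferred at 217-fold dilution from DMSO stocks.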
# [2] = biological target: Cellular tumor antigen p53 (Homo sapiens) (UniProt P04637); assay: TOX21_p53_BLA_p3_ratio: Tox21 HCT-116 p53 Agonism Beta-lactamase Assay, Ratio, Phase 3 (AID 2283596)
# Chain of Cellular tumor antigen p53 (Homo sapiens) (P04637 whole entry, looked up): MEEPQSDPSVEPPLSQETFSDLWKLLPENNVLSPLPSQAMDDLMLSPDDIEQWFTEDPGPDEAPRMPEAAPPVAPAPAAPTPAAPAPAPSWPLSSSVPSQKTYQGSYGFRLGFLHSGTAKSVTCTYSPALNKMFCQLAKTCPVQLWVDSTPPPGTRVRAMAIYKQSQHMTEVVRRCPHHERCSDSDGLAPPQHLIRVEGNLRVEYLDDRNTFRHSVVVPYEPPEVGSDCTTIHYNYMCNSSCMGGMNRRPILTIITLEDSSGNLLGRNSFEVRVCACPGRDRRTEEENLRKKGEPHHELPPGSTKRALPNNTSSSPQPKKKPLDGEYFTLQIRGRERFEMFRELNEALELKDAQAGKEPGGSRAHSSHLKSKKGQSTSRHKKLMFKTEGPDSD
# Summary of the method: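 Cells were seeded at 4000/well, rested 5 h at 37C, then dosed with DMSO compound solutions (217-fold dilution) for 16 h. CCF4-AM substrate was loaded for 2 h at room temperature, and the 460/530 nm emission ratio was fitted for gain of signal versus DMSO.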
# [3] = TOX21_p53_BLA_p4_viability: Viability Assessment in the Tox21 HCT-116 p53 Agonism Beta-lactamase Assay, Phase 4 (AID 2283597);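 note: hits lower the luminescence signal meaning cytotoxicity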
# Summary of the method: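 ATP content by CellTiter-Glo luminescence, 30 min RT, read after the beta-lactamase ratio step. Cells: HCT116, 4000/well, compound added after 5 h, exposure 16 h at 37C. Signal loss = reduced viability.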
# [4] = biological target: Cellular tumor antigen p53 (Homo sapiens) (UniProt P04637); assay: TOX21_p53_BLA_p5_ratio: Tox21 HCT-116 p53 Agonism Beta-lactamase Assay, Ratio, Phase 5 (AID 2283599)
# Summary of the method: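 Beta-lactamase reporter ratio (blue 460 nm over green 530 nm, 405 nm excitation) after 2 h CCF4-AM loading, in HCT-116 cells exposed 16 h at 37 C to compounds pinned at 217-fold dilution. Increases relative to DMSO baseline scored.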
# [5] = TOX21_p53_BLA_p5_viability: Viability Assessment in the Tox21 HCT-116 p53 Agonism Beta-lactamase Assay, Phase 5 (AID 2283600)
# Summary of the method: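 ATP luminescence (CellTiter-Glo, 30 min, RT) served as the viability read-out, with loss of signal indicating cytotoxicity. Compounds in DMSO were pinned at a 217-fold dilution onto 4000 cells/well and incubated 16 h, 37C.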
# [6] = TOX21_p53_BLA_p3_viability: Viability Assessment in the Tox21 HCT-116 p53 Agonism Beta-lactamase Assay, Phase 3 (AID 2283593);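 note: cells exposed to compound for 16 h before reading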
# Summary of the method: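 Cellular ATP was quantified by CellTiter-Glo luminescence, read after 30 min at room temperature. Beforehand, HCT116 cells (4000/well) received compound 5 h post-seeding, 217-fold diluted from DMSO, then incubated 16 h at 37C.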
# [7] = biological target: Cellular tumor antigen p53 (Homo sapiens) (UniProt P04637); assay: TOX21_p53_BLA_p4_ratio: Tox21 HCT-116 p53 Agonism Beta-lactamase Assay, Ratio, Phase 4 (AID 2283601)
# Summary of the method: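 Signal is the blue/green (460nm/530nm) ratio of cleaved versus uncleaved CCF4-AM substrate, read after 2 h substrate loading. Cells were HCT116 carrying the p53-responsive beta-lactamase reporter, dosed 16 h at 37C, 5% CO2; CellTiter-Glo measured in parallel.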
# [8] = biological target: Thyroid hormone receptor alpha (Rattus norvegicus) + Thyroid hormone receptor beta (Rattus norvegicus) (UniProt P18113+P63059); assay: TOX21_TR_LUC_GH3_Antagonist_Followup: Tox21 GH3 Thyroid Hormone Receptor Antagonism Luciferase Follow-Up Assay (AID 2283942)
# Summary of the method: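 Loss of T3-driven (1.0 nM final) reporter activity in GH3 cells was read by ONE-Glo luminescence after 24 h incubation at 37C; 15-point compound series spanned 92 uM to 5nM final, 1,500 cells/well.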
# THRB (gene 7068) [9] = biological target: THRB (gene 7068) (UniProt P10828); assay: TOX21_TRB_BLA_Antagonist_Followup_ratio: Tox21 Thyroid Hormone Receptor beta Antagonism Beta-lactamase (BLA) Follow-Up Assay, Ratio (AID 2283958)
# Chain of THRB (gene 7068) (P10828 whole entry, looked up, the tested form may be a part): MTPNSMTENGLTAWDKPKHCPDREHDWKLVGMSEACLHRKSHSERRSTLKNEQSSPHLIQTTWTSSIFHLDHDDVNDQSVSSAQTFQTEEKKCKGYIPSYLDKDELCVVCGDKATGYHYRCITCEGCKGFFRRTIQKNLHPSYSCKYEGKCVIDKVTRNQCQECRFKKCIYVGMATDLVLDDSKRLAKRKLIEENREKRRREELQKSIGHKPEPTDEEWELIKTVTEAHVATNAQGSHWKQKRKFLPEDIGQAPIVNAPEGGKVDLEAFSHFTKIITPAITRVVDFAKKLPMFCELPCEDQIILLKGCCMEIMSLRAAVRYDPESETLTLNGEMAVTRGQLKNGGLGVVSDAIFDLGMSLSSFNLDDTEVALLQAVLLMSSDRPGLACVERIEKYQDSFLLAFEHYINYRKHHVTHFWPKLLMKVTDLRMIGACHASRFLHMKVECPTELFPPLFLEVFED
# Summary of the method: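 Using charcoal-stripped 2% FBS medium, human TRβ-LBD/GAL4 reporter HEK293T cells received test compounds for 18 h. The endpoint is the cleaved-to-uncleaved substrate ratio (460/530 nm).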
# [10] = TOX21_TRB_BLA_Antagonist_Followup_viability: Viability Assessment in the Tox21 Thyroid Hormone Receptor beta Antagonism Beta-lactamase (BLA) Follow-Up Assay (AID 2283961)
# Summary of the method: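 Viability read as CellTiter-Glo ATP luminescence (loss of signal = cytotoxicity) in the same plates as the TRβ-bla readout. TRβ-LBD/GAL4 UAS-bla HEK293T cells were exposed to compounds, 11 concentrations in triplicate, for 18 h at 37C/5% CO2.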
# THRB (gene 7068) [11] = biological target: THRB (gene 7068) (UniProt P10828); assay: TOX21_TRB_COA_Antagonist_Followup_ratio: Tox21 Thyroid Hormone Receptor beta Antagonism through Coactivator Recruitment Follow-Up Assay, Ratio (AID 2283967)
# Summary of the method: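 Coactivator recruitment to the GST-tagged TRb ligand-binding domain (5.0 nM) was read as the 520/495 nm TR-FRET ratio, using 200 nM fluorescein SRC-2 peptide and 2 nM terbium anti-GST. Scaled between DMSO and T3 wells; loss of signal fitted.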
# [12] = biological target: Retinoic acid receptor RXR-alpha (Homo sapiens) (UniProt P19793); assay: TOX21_TR_RXR_BLA_Antagonist_Followup_ratio: Tox21 Thyroid Hormone Receptor beta Retinoid X Receptor alpha (RXRa) Antagonism Beta-lactamase (BLA) Follow-Up Assay, Ratio (AID 2283972)
# Chain of Retinoic acid receptor RXR-alpha (Homo sapiens) (P19793 whole entry, looked up, the tested form may be a part): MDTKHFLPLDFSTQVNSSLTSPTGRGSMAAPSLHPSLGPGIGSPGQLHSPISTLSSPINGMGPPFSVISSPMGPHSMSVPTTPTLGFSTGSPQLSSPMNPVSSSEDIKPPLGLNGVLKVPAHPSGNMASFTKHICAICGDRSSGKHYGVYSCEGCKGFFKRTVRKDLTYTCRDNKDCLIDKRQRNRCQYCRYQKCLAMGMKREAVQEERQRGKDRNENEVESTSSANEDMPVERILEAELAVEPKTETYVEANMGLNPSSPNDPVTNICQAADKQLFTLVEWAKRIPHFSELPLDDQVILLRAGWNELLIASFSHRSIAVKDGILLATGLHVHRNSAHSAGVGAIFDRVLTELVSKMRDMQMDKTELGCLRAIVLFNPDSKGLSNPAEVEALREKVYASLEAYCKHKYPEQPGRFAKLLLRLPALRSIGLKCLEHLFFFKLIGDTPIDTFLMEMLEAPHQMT
# Summary of the method: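 Beta-lactamase reporter readout as cleaved/uncleaved substrate ratio (460:530 nm) after 2 h substrate loading at room temperature. GAL4-RXRa bla HEK293T cells were exposed 16 h at 37C to 11-point compound series; loss of signal scored against DMSO baseline.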
# [13] = TOX21_TR_RXR_BLA_Antagonist_Followup_viability: Viability Assessment in the Tox21 Thyroid Hormone Receptor beta Retinoid X Receptor alpha (RXRa) Antagonism Beta-lactamase (BLA) Follow-Up Assay (AID 2283979)
# Summary of the method: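 Follow-up compounds (11 concentrations, triplicate) were incubated 16 h at 37C/5% CO2 with HEK293T RXRa-bla cells seeded at 2,500/well in charcoal-stripped-serum medium. ATP content by CellTiter-Glo luminescence gave viability; curves fitted in both directions against DMSO.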
smiles,measurement,setting,value
BrC/C=C/CBr,outcome,[1],inactive
same,outcome,[2],inactive
same,outcome,[3],inactive
same,outcome,[4],inactive
same,outcome,[5],inactive
O=C(O)C(=O)Cc1ccccc1,outcome,[1],inactive
same,outcome,[6],inactive
same,outcome,[4],inactive
same,outcome,[7],inactive
CCCC(=O)OC(=O)CCC,outcome,[1],inactive
same,outcome,[2],inactive
same,outcome,[3],inactive
same,outcome,[4],inactive
same,outcome,[5],inactive
same,outcome,[7],inactive
C=CC(=O)OCCCl,outcome,[1],inactive
same,outcome,[6],inactive
same,outcome,[5],inactive
C[C@@]12CCC[C@H]1[C@@H]1CC[C@H]3C[C@@H](O)CC[C@]3(C)[C@H]1CC2,outcome,[1],inactive
same,outcome,[2],inactive
CC(=O)c1ccc2c(c1)N(CCCN(C)C)c1ccccc1S2,outcome,[1],inactive
same,outcome,[2],inactive
same,outcome,[3],inactive
same,outcome,[4],inactive
CC(C)Cc1nccs1,outcome,[1],inactive
same,outcome,[2],inactive
same,outcome,[3],inactive
same,outcome,[4],inactive
Nc1ncnc2c1ncn2[C@H]1CC[C@@H](CO)O1,outcome,[1],inactive
same,outcome,[2],inactive
same,outcome,[3],inactive
same,outcome,[4],inactive
same,outcome,[5],inactive
same,outcome,[7],inactive
CCOC(=O)C1=C[C@@H](OC(CC)CC)[C@H](NC(C)=O)[C@@H](N)C1,outcome,[1],inactive
same,outcome,[6],inactive
same,outcome,[4],inactive
same,outcome,[7],inactive
SCCCCCCCCS,outcome,[1],inactive
same,outcome,[2],inactive
same,outcome,[3],inactive
same,outcome,[4],inactive
CC[C@@]1(O)C[C@@H]2CN(CCc3c([nH]c4ccccc34)[C@@](C(=O)OC)(c3cc4c(cc3OC)N(C)[C@H]3[C@@](O)(C(=O)OC)[C@H](OC(C)=O)[C@]5(CC)C=CCN6CC[C@]43[C@@H]65)C2)C1,outcome,[1],inactive
same,outcome,[2],inactive
same,outcome,[3],inactive
same,AC50,[4],17.3 nM (active)
same,outcome,[4],inactive
same,outcome,[5],inactive
same,AC50,[8],17500 nM (active)
same,AC50,THRB (gene 7068) [9],73.4 nM (active)
same,outcome,[10],inactive
same,outcome,THRB (gene 7068) [11],inactive
same,outcome,[12],inactive
same,outcome,[13],inactive
CC(C)(C)C(=O)CC(=O)C(C)(C)C,outcome,[1],inactive
same,outcome,[2],inactive
same,outcome,[3],inactive
same,outcome,[4],inactive
O=Cc1cccc([N+](=O)[O-])c1,outcome,[1],inactive
same,outcome,[2],inactive
same,outcome,[3],inactive
same,outcome,[4],inactive
same,outcome,[7],inactive
COc1ccc(Br)c(C)c1,outcome,[1],inactive
same,outcome,[2],inactive
same,outcome,[3],inactive
same,outcome,[7],inactive
Cc1nc2n(c(=O)c1CCN1CCC(c3noc4cc(F)ccc34)CC1)CCC[C@H]2O,outcome,[1],inactive
same,outcome,[2],inactive
same,outcome,[3],inactive
same,outcome,[4],inactive
same,outcome,[5],inactive
same,outcome,[7],inactive
Cc1ccc(=O)n(-c2ccccc2)c1,outcome,[1],inactive
same,outcome,[2],inactive
same,outcome,[3],inactive
same,outcome,[4],inactive
same,outcome,[7],inactive
O=C1c2ccccc2C(=O)c2cc(Cl)ccc21,outcome,[1],inactive
same,outcome,[2],inactive
same,outcome,[3],inactive
same,outcome,[5],inactive
